Experimental data reported in PubChem BioAssay AID488847 (NMMLSC, 2010).
Screen size: about 330,000 compounds; about 1,900 (0.58%) were called active. Many of the other results were omitted from the sample, so actives are more common in it than they were. A number with no mark means an inactive call.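 The calls were made as follows: active = inhibition of aptamer binding above 40%, roughly 3 SD of noise, on plates passing a quality check; inactive = the rest.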

What follows are molecules tested against Beta-adrenergic receptor kinase 1 (Homo sapiens) (UniProt P25098) (assay: compounds blocking aptamer binding on GRK2 – biochemical, human GRK2, bead flow cytometry, HTS, primary screen (AID 488847;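 also: median bead fluorescence of bound FAM aptamer so fluorescent compounds give negative values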)). Conditions: FAM-aptamer displacement from GRK2, at 10 µM, hits give high values.
Beta-adrenergic receptor kinase 1 (Homo sapiens), sequence (P25098 whole entry, looked up): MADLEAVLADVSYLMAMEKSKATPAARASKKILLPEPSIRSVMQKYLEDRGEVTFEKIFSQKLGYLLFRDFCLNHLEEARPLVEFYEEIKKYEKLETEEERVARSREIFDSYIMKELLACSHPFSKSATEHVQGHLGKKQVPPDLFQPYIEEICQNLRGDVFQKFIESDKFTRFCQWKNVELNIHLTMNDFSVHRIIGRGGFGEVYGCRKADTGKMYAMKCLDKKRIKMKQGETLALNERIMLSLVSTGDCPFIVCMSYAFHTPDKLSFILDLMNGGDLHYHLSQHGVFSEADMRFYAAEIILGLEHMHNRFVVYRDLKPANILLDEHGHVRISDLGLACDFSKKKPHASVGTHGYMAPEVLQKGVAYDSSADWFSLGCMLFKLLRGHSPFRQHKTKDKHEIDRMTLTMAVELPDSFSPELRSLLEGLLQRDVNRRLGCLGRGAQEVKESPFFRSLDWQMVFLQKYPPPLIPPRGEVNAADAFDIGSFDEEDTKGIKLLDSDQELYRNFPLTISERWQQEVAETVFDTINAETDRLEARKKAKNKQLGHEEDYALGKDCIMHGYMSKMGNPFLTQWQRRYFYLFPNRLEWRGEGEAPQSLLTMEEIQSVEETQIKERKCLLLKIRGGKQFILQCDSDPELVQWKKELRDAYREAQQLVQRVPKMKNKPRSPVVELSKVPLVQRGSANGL

Row | Structure (SMILES) | inhibition of aptamer binding
1 | O=C(CSc1nc2ccccc2c(=O)n1-c1ccc(F)cc1)NC1CC1 | 0%
2 | COc1ccc(Cl)cc1NC(=O)CCS(=O)(=O)c1cc2c(cc1C)NC(=O)CO2 | 80% (active)
3 | COc1cc(OC)cc(C(=O)Nc2nnc(SCC(=O)NCC3CCCO3)s2)c1 (centres undefined) | 0%
4 | COc1cc(OC)c(C2=NOC(C(=O)Nc3c(C)n(C)n(-c4ccccc4)c3=O)C2)cc1Cl (centres undefined) | 1%
5 | CCOC(=O)c1sc2nc(CSCC(=O)OCc3ccc(C(=O)OC)o3)[nH]c(=O)c2c1C | 2%
6 | Cc1nc(Nc2ccc3c(c2)OCCO3)c2nnn(Cc3ccccc3Cl)c2n1 | 0%
7 | COc1ccc(C2c3ccc(O)cc3Oc3ncn(CCCO)c(=N)c32)cc1OC (centres undefined) | 0%
8 | CC(CC(=O)Nc1ccccc1)n1ccnc1 (centres undefined) | 1%
9 | COc1ccc(CN2C3CCCC2CC(NC(=O)c2cccc(F)c2)C3)cc1 (centres undefined) | 0%
10 | Cc1cccc(N2C(=O)c3ccc(C(=O)Nc4cccc(C(=O)O)c4)cc3C2=O)c1 | 0%
11 | O=C(OCC1O[C@@H](OC(=O)c2cc(O)c(O)c(O)c2)[C@@H](OC(=O)c2cc(O)c(O)c(O)c2)[C@@H](OC(=O)c2cc(O)c(O)c(O)c2)[C@@H]1OC(=O)c1cc(O)c(O)c(O)c1)c1cc(O)c(O)c(O)c1 (some centres undefined) | 1%
12 | COc1cccc(OC)c1C(=O)Nc1ccc(Cc2ccncc2)cc1 | 55% (active)
13 | COCCn1c(SCC(=O)c2[nH]c(C)c(C(C)=O)c2C)nc2ccccc2c1=O | 0%
14 | CC1=NCCN1S(=O)(=O)c1ccc(Br)c(C)c1 | 8%
15 | COc1ccc(OC)c(CNC(=O)Cn2nc(C)c3c(C)n(-c4ccc(C)cc4)nc3c2=O)c1 | 0%
16 | CC(=O)N1CC[n+]2c(-c3ccc([N+](=O)[O-])cc3)csc21 | 92% (active)
17 | Cc1ccc2[nH]c(=O)c(-c3nc4c(C)cccn4c3NCc3ccco3)cc2c1 | 0%
18 | COc1ccc(C(=O)NCCSc2ccccc2C)cc1 | 0%
19 | O=C(NCCCN1CCCCCC1)c1ccc(N2CCCC2=O)cc1 | 43% (active)
20 | CN(Cc1ccccc1)C(=O)c1ccc(COc2ccccc2)cc1 | 0%
21 | O=c1ccc2c(-c3ccccc3S(=O)(=O)O)c3ccc(O)c(O)c3oc-2c1O | 75% (active)
22 | Cn1c(N2CCOCC2)c(C=O)c2ccccc21 | 0%
23 | CCCCn1c(N)c(N(CCC(C)C)C(=O)c2ccc([N+](=O)[O-])o2)c(=O)[nH]c1=O | 55% (active)
24 | COC(=O)c1ccc(C)c(NC(=O)Cn2c(C)csc2=O)c1 | 0%

Row | Structure (SMILES) | inhibition of aptamer binding
25 | O=C(Nc1nnc(-c2ccccc2)o1)c1cccc(S(=O)(=O)N2CCOCC2)c1 | 49% (active)
26 | Cc1ccc(NC(=O)COC(=O)CNC(=O)c2ccc(Cl)cc2Cl)cc1S(=O)(=O)N1CCOCC1 | 2%
27 | CS(=O)(=O)N1CCN(c2ccc(C(=O)NC3C4CC5CC(C4)CC3C5)cc2[N+](=O)[O-])CC1 (centres undefined) | 0%
28 | COc1ccc(Nc2ncnc3sc(C)cc23)cc1 | 0%
29 | O=C(NC1CC1)C1=C[C@H](c2coc3ccccc3c2=O)C[C@H](OCCCCO)O1 | 2%
30 | O=C(Cc1ccc(Br)cc1)NCCc1ccccc1 | 1%
31 | COc1cccc(C2SCC(=O)N2c2cccc(C)c2)c1OC (centres undefined) | 2%
32 | Cc1nn(Cc2ccc(Cl)c(Cl)c2)c(C)c1NC(=O)c1cc(C2CC2)on1 | 0%
33 | CC(OC(=O)/C=C/c1ccccc1)C(=O)NC1CCCCC1C (centres undefined) | 0%
34 | Cc1csc(=O)n1CC(=O)OCC(=O)N(CC(C)C)c1c(N)n(Cc2ccccc2)c(=O)[nH]c1=O | 98% (active)
35 | Cc1ccc(C(=O)N/C(=C/c2cccnc2)C(=O)O)cc1 | 0%
36 | O=C(NC(=O)c1cc(OCC(F)(F)F)ccc1OCC(F)(F)F)Nc1ccccc1 | 98% (active)
37 | CCCc1nc2ccccc2c(C(=O)OCc2nnc(-c3cc(OC)c(OC)c(OC)c3)o2)c1CC | 41% (active)
38 | Cc1cccc(Nc2ccccc2C(=O)NCc2ccco2)c1C | 0%
39 | O=C(Oc1ccc2c(c1)CCC2)N1CCOCC1 | 0%
40 | O=C(CCS(=O)(=O)c1ccc(Br)cc1)NCCc1ccc(Cl)cc1 | 49% (active)
41 | O=C(NCCCN1CCCCC1)c1ccc2c(c1)NC(=O)C(N1CCOCC1)S2 (centres undefined) | 3%
42 | CC(NC(=O)c1ccc(N2CCNCC2)c([N+](=O)[O-])c1)C12CC3CC(CC(C3)C1)C2 (centres undefined) | 0%
43 | S=c1nc2ccccc2c2nc(-c3cccnc3)[nH]n12 | 0%
44 | CCCc1noc2c1/C(=N\O)CCC2 | 0%
45 | CSc1nc2ccccc2c(=O)n1Cc1ccc(F)cc1 | 76% (active)
46 | CCC(C)N1C(=O)S/C(=C/c2ccc(Sc3nc4ccccc4[nH]3)o2)C1=O (centres undefined) | 1%
47 | CC(Sc1nncn1C)C(=O)Nc1cc(C(F)(F)F)ccc1N1CCOCC1 (centres undefined) | 0%
48 | O=C(CNC(=O)COc1ccccc1)NCCc1ccccn1 | 0%

Row | Structure (SMILES) | inhibition of aptamer binding
49 | COc1ccc(CNc2nc(NCc3ccc(OC)cc3)c3ncn(C4CCCC4)c3n2)cc1 | 0%
50 | Cc1ccc(Nc2nc(N)nc(CN3CCN(Cc4ccccc4)CC3)n2)cc1Cl | 1%
51 | CC(C)c1ccc(Nc2nnc(SCC(=O)c3nnc(-c4ccccc4)o3)s2)cc1 | 0%
52 | COc1cccc2c1OCC(C(=O)NCc1ccc(Cl)cc1Cl)=C2 | 0%
53 | CCOC(=O)c1ccc(N/C(=N/S(=O)(=O)c2ccccc2)c2ccccc2)cc1 | 0%
54 | Nc1cc(N2CCCCCC2)c2nonc2c1[N+](=O)[O-] | 0%
55 | COc1ccc(Nc2nc(=O)[nH]nc2C)cc1 | 4%
56 | O=S(=O)(Nc1cccc(-c2ccc(N3CCOCC3)nn2)c1)c1ccc(Cl)c(Cl)c1 | 0%
57 | CC1CCN(CC(=O)Nc2nccs2)CC1 | 1%
58 | CCCNc1c(N)c(=O)c1=O | 6%
59 | O=C(CCC(=O)N/N=C/c1ccc(Br)o1)N/N=C/c1ccc(Br)o1 | 13%
60 | CCOC(=O)C1CCN(C(c2cc3cc(C)cc(C)c3[nH]c2=O)c2nnnn2C2CCCCC2)CC1 (centres undefined) | 0%
61 | C/C(=N\N=C(N)N)c1ccc(Cl)cc1 | 0%
62 | O=C(N/C(=C/c1ccc(Cl)cc1)C(=O)N1CCCCC1)c1ccco1 | 0%
63 | CN(CCC#N)c1ncnc2scc(-c3ccccc3)c12 | 3%
64 | CCOc1ccc(OCC)c(NC(=O)CCS(=O)(=O)c2ccc(C)cc2)c1 | 0%
65 | COCCCNC(=O)CN1CCN(Cc2ccccc2Cl)C1=O | 4%
66 | COc1ccccc1S(=O)(=O)c1c(C)cc(C)[nH]c1=O | 1%
67 | COc1nc(NC2CCCCC2)nc(N2CCCCCC2)n1 | 1%
68 | COc1ccc(Cl)cc1NC(=O)CCS(=O)(=O)c1ccc(Br)cc1 | 89% (active)
69 | CCN1C(=O)[C@H]2[C@@H](c3ccc(SC4CCCCC4)c(OC)c3)N[C@@](Cc3ccccc3)(C(=O)OC)[C@H]2C1=O | 0%
70 | CN(CCc1ccccn1)S(=O)(=O)c1ccc2c3c(cccc13)C(=O)N2 | 0%
71 | CC(C)CC(=O)Nc1ccc(Cc2ccncc2)cc1 | 0%
72 | O=C(O)/C(=C/c1cccnc1)NC(=O)c1ccccc1 | 53% (active)

Row | Structure (SMILES) | inhibition of aptamer binding
73 | COc1cc(/C=N/NC(=O)c2ccc(N3CCCC3=O)cc2)ccc1O | 49% (active)
74 | CN(Cc1ccccc1)C(=O)c1cccc(C(=O)N(C)Cc2ccccc2)c1 | 49% (active)
75 | CCOC(=O)c1ccc(S(=O)(=O)N(CCO)Cc2cc3cc(OC)c(OC)cc3[nH]c2=O)cc1 | 0%
76 | COc1cccc(/C=C(/CC(=O)Nc2ccc(N3CCOCC3)cc2)c2nc3ccccc3s2)c1 | 0%
77 | CN(CC(=O)Nc1ccc(C(N)=O)cc1)S(=O)(=O)c1ccc2c(c1)OCCO2 | 0%
78 | C/C(=N\Nc1nc2ccccc2[nH]1)c1cccs1 | 100% (active)
79 | CCn1c(CNC(=O)c2ccccc2)nnc1SCC(=O)N1CCN(c2ccccc2)CC1 | 0%
80 | Cc1ccccc1-c1nnn(CC(=O)c2ccc(S(=O)(=O)N3CCCC3)cc2)n1 | 47% (active)
81 | COc1cc2c(-c3ccc4c(c3)OCO4)c(-c3ccsc3)oc(=O)c2cc1OC | 0%
82 | CC1CCCCC1NC(=O)CN1CCC(O)(c2ccc3c(c2)OCO3)CC1 (centres undefined) | 1%
83 | CCN1CCN(CC(=O)Nc2sc3c(c2C#N)CCC3)CC1 | 0%
84 | CCN1C(=O)[C@H]2[C@@H](c3ccc(-c4ccc(F)cc4)cc3)N[C@@](Cc3ccccc3)(C(=O)OC)[C@H]2C1=O | 0%
85 | CCc1cc2c(=O)c(-c3nc4ccccc4n3C)c(CCCC(=O)O)oc2cc1OC(=O)C(C)(C)C | 1%
86 | c1ccc(Cc2cc[n+](Cc3ccccc3)cc2)cc1 | 0%
87 | Cc1cc(C)cc(N(CC(=O)N2CC=C(c3ccccc3)CC2)S(=O)(=O)c2c(C)noc2C)c1 | 0%
88 | OCCC1CN(Cc2ccc(Oc3ncccn3)cc2)CCN1CCc1ccccc1 (centres undefined) | 0%
89 | COc1cc(OC)cc(C(=O)OCC(=O)Nc2sccc2C(N)=O)c1 | 0%
90 | CC(=O)Nc1cccc(C(=O)OCC(=O)c2ccc3c(c2)OCO3)c1 | 0%
91 | COc1ccc(NC(=O)CCS(=O)(=O)c2cc3c(cc2Cl)NC(=O)CO3)cc1OC | 0%
92 | O=C1CCCN1C(=O)COc1ccc([N+](=O)[O-])cc1 | 1%
93 | CCC(=O)Nc1ccccc1C(=O)N1CCN(Cc2ccccc2)CC1 | 2%
94 | Cc1cc(C)c2nc(N3CCC(C(=O)NCCN4CCOCC4)CC3)sc2c1 | 1%
